Screens: PubChem BioAssay, National Center for Advancing Translational Sciences (NCATS)
The list is not random: actives were taken first. Their share in the collection is about 3.6%.
Sfp PPTase inh: blocks B. subtilis Sfp PPTase activity; AID 1490; 310,000 compounds, 3.5% hits; Potency, µM, without a hit: largest response in the series, negative = inhibition, most hits filed as inhibitors; Q9F4F7; Biochemical Sfp PPTase activity, qHTS;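 note: the enzyme is Sfp with the accession as filed and its product quenches rhodamine fluorescence; 0% = enzyme reaction without inhibitor and -100% = no enzyme wells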
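Sfp 15 nM + cpd, 15 min RT; start w/ rhodamine-CoA 5 uM, BHQ-2-YbbR 12.5 uM (final); 50 mM Hepes pH 7.6, 10 mM MgCl2, 0.01% NP-40, 0.01% BSA; read 525/598 nm at 0 and 30 min.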
Epigenetic reg: regulators of epigenetic silencing causing reporter derepression in mouse cells; murine LDR cells, GFP reporter derepression, 30 h; Potency, µM (top dose mostly 53.9 µM), inactives show at the highest dose GFP activation, actives largely listed as activators; 280,000 compounds, 0.2% hits; note: % of control where 0% means no effect; nearly all actives have a fitted effect of over 60% in size
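Murine LDR cells carrying a silenced, genomically integrated CMV-driven GFP reporter were exposed to compound for 30 hours at 37 C. After PBS washes, GFP-positive cells (20–120 um objects) were counted by laser-scanning microplate cytometry.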
GCN5L2 inh: blocks human GCN5L2 histone acetyltransferase | Q92830 | GCN5L2 HAT assay, ThioGlo1 CoA-SH fluorescence | Potency, µM (highest dose often 58.9 µM), inactives show top-dose activity change, negative = inhibition, hits mostly inhibitors | 390,000 compounds, 0.21% hits; note: % is set by controls: 0 for no effect and ±100 for the full control effect
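qHTS, 1536-well. 20nM enzyme, pH 7.5 HEPES/EDTA/Tween-20 buffer; 15 min compound preinc., RT. Start: 75uM H3(1-25), 70uM AcCoA, 50uM ThioGlo1. Read Ex340/Em540 at t=0 (autofluorescence flag) and t=20 min.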
IMPase Li cell: cell-permeable IMPase inhibitors with lithium potentiation | CHO-M1 cells, IP1 TR-FRET (IP-One), carbachol + lithium | Potency, µM (top dose mostly 59.4 µM), inactives show top-dose activity, negative = IMPase inhibition, most hits filed as inhibitors | 210,000 compounds, 0.35% hits | AID 1457;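 note: IP1 builds up when IMPase is blocked and the TR-FRET signal falls; plate controls were basal vehicle for no effect and high inhibitor control for full effect; nearly all actives have a fitted effect of over 50% in size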
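Readout is a homogeneous TR-FRET IP1 immunoassay (Ex 320, Em 665 and 620), where raised cytosolic IP1 lowers signal. Cells were CHO-M1 treated 30 min at 37C with test compounds plus a little lithium; AC50 values came from Hill-equation fitting.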
JMJD2E inh: inhibitors of human JMJD2E histone demethylase; B2RXH2; JMJD2E catalytic domain, FDH-coupled NADH fluorescence (FDH is formaldehyde dehydrogenase); Potency, µM (doses to about 57.1 µM), for inactives: top-dose activity change, negative = inhibition, actives largely listed as inhibitors; 230,000 compounds, 1.6% hits; AID 2147; active = well fitted inhibition curve with a large enough effect, not every such curve was filed as active; inconclusive = small, poorly fitted or top-dose-only effect, or another doubt; inactive = no such curve, though single readings can be large or run the other way;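 note: 0% = wells with enzyme and -100% = buffer wells without enzyme; nearly all actives have a fitted effect of over 50% in size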
Target sequence (B2RXH2 1-337 limits assumed): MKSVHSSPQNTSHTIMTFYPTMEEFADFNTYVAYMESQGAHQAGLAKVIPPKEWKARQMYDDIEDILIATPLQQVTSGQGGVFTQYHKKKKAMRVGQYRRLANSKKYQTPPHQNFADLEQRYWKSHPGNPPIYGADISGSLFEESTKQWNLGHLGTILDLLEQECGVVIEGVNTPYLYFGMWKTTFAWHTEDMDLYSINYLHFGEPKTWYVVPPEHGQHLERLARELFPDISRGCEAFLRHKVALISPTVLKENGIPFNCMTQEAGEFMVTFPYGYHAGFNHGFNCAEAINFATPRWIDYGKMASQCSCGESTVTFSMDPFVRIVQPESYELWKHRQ
NPSR antag: antagonists of human neuropeptide S receptor cAMP signaling; CHO-NPSR cells, cAMP TR-FRET, antagonist mode; Potency, µM (titrated, usually from 38.3 µM), without a hit: at the highest dose activity change, negative = inhibition, most hits filed as inhibitors; 220,000 compounds, 1% hits; note: % is set by controls: 0 for no effect and ±100 for the full control effect; nearly all actives have a fitted effect of over 50% in size
Target sequence (Q6W5P4 whole entry, looked up): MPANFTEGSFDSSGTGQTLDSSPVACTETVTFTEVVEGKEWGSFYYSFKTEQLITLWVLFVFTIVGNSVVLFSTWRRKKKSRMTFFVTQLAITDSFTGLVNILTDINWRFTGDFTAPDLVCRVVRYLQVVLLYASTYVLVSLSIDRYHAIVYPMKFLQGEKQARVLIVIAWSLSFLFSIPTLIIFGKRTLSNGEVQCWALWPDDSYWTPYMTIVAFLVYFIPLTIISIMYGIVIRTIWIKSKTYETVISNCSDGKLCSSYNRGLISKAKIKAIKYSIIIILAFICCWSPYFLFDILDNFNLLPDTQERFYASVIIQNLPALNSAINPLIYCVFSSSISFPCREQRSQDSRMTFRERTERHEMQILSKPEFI
* hit, by the source's call; ? = inconclusive; nt = no result given; ! = a repeat was not active; [ ] = another dose, or the depositor's remark. Unless noted, calls come from the whole dose curve; as a rule, active = well fitted curve in the direction sought with a large enough effect; inconclusive = small, poorly fitted or top-dose-only effect, or another doubt; inactive = no such curve, though single readings can be large; an effect the other way counts as inactive or inconclusive. Potency is the fitted concentration of half-maximal effect.

SMILES | Sfp PPTase inh | Epigenetic reg | GCN5L2 inh | IMPase Li cell | JMJD2E inh | NPSR antag
O=C(O)c1cc(-c2ccco2)[nH]n1 | 22µM* | -2% | 2% | 3% | -7% | 2%[46.1 µM]
Cc1csc(NC(=O)CSc2nnc(Cn3c(=O)sc4ccccc43)n2-c2ccccc2)n1 | 79µM* | 0% | -4% | 10%[38.3 µM] | 0% | -15%[46.1 µM]
Cc1ccc(C(=O)c2ccc([N+](=O)[O-])cc2)cc1 | 3% | -6% | -8% | 46%[38.3 µM] | -4% | -1%[46.1 µM]
CCCCn1c(SCc2ccc(C(=O)OC)o2)nc2cc(S(N)(=O)=O)ccc21 | 56µM* | 3% | -7% | 5%[38.3 µM] | -21% | -22%[46.1 µM]
COc1cc2c(cc1NC(=O)CN1CCN(S(=O)(=O)c3ccccc3F)CC1)oc1ccccc12 | -8% | 0% | -5%[0.501 µM] | 5.6µM* | -2% | -29%[46.1 µM]
C/C(CC(=O)N1CCN(C=O)CC1)=N\NC(=O)c1cc2ccccc2cc1O | -28% | 1% | -3% | 5% | 28µM* | -5%[46.1 µM]
CCCCNC(=O)CCCn1c(=O)c2ccccc2n(Cc2ccccc2C)c1=O | nt | -1% | -2% | nt | nt | nt
O=C(CN1CCCCCC1)NC(c1ccccc1)c1ccccc1 | -30% | nt | -4% | nt | nt | nt
CCOC(=O)c1cc(C(=O)Nc2sc3c(c2C#N)CCCC3)nn1C | 35µM* | nt | -5% | nt | nt | nt
O=C(N/N=C1/C[C@@H](O)[C@@H](O)[C@@H]2[C@@H]3C(=O)N(C[C@@H]4CCCO4)C(=O)[C@H]3CC[C@H]12)OCc1ccccc1 | -1% | 2%[10.1 µM] | nt | nt | nt | nt
CCC(=S)/C=C1\Sc2ccc3ccccc3c2N1CCCS(=O)(=O)O | 35µM* | 3% | 43% | -10%[38.3 µM] | -21% | -7%[46.1 µM]
CC(=O)NC1=NC(=O)/C(=C/c2cc(C)n(-c3cccc(C(=O)O)c3)c2C)S1 | 40µM* | -1% | -29% | 6% | ? | -2%
Cc1ccc(-c2nc3ccc([N+](=O)[O-])cc3[nH]2)cc1 | 10% | 6% | -3% | 14% | 8% | -22%
COC(=O)CCC(=O)c1oc2ccc(Cl)cc2c1NC(=O)CCCN1C(=O)c2ccccc2C1=O | 35µM* | 11% | 2% | -9%[38.3 µM] | -6% | -13%[46.1 µM]
O=C(c1ccc(Oc2ccc([N+](=O)[O-])cc2)cc1)N1CCCCCC1 | -11% | nt | -8% | nt | nt | nt
O=C(CC(Nc1cccc(Cl)c1Cl)C(=O)O)c1ccccc1 (stereo unspecified) | 8.9µM* | -1% | 3% | 13% | ? | -12%
N#C/C(C(=O)NCc1ccco1)=C1/SC(Cc2ccc(Cl)cc2)C(=O)N1c1ccccc1 (stereo unspecified) | 40µM* | 2% | 1% | 5% | -2% | -29%[46.1 µM]
Nc1nc(-c2ccc(Cl)c(Cl)c2)c(-c2ccncc2)s1 | 22µM* | -1% | nt | 0% | ? | nt
Cn1cc(CN2CCc3c([nH]c4ccccc34)C2C2CCCCC2)cn1 (stereo unspecified) | ? | 0% | 1% | 7% | 20µM* | 9%
O=C(O)c1cc(N/N=C/c2ccc(-c3ccc(F)cc3)o2)ccc1Cl | -11% | nt | -8% | nt | nt | nt
CC(=O)NNc1nc(-c2ccccc2)cs1 | 20µM* | 0% | -8% | 3% | ? | 0%
CC(C)CN1C=C2C(=O)C(C)(OC(=O)C3CCCC3)C(=O)C=C2C=C1c1ccsc1 (stereo unspecified) | 16% | 8% | -16% | 2% | 32µM*! | -9%
Cc1ccccc1-c1nn[nH]n1 | 18% | -4% | 0% | -24%[38.3 µM] | 6% | -5%[46.1 µM]
CCOC(=O)CCN1C(=O)[C@H]2[C@H]3[C@H](O)[C@H](O)C/C(=N/NC(=O)OCc4ccccc4)[C@H]3CC[C@@H]2C1=O | 14% | 0%[10.1 µM] | nt | nt | nt | nt
COc1cccc(CN2C(=O)c3ccccc3Sc3ccc(C(=O)N(C)Cc4ccccc4)cc32)c1 | nt | 1% | -8% | nt | nt | nt
SMILES | Sfp PPTase inh | Epigenetic reg | GCN5L2 inh | IMPase Li cell | JMJD2E inh | NPSR antag
COc1ccc(-c2nc3c(c4c2C[C@H](c2ccccc2)OC4)CN(C(=O)Nc2cccc(C#N)c2)CC3)c(C)c1 | 15% | nt | nt | -5% | 0%[11.4 µM] | nt
COc1cccc(/C=N/NC(=O)C(C)n2nc(C)c([N+](=O)[O-])c2C)c1O (stereo unspecified) | 16% | 0% | -3% | 2% | 14µM* | 13%
CCOC(=O)c1cc2c(=O)n3ccccc3nc2n(Cc2ccco2)c1=NC(=O)c1ccc(OC)cc1 | ? | -1% | -12% | ? | ? | -20%
CC(=O)N(Cc1ccco1)c1nc(C(=O)Nc2ccc(Cl)cc2)c(C)s1 | 20µM* | 0% | -8% | 8% | -6% | -37%
CC1(C)OC[C@@H]2O[C@H](n3cnc4c(N)nc(Cl)nc43)[C@@H](OS(C)(=O)=O)[C@@H]2O1 | nt | nt | nt | -6% | nt | nt
NC(=O)c1ccc2c(=O)n3c(-c4cccs4)csc3nc2c1 | 8% | 0% | -2% | nt | ? | -1%
Cc1cc(C)n2c(SCC(=O)Nc3ccc(F)cc3)nnc2n1 | 16µM* | 11% | -13% | nt | -6% | -18%
Cc1ccc(C(=O)NNC(=O)c2ccccc2)cc1S(=O)(=O)N1CCCCC1 | nt | nt | 3% | nt | nt | nt
O=C(c1cnn2c(C(F)(F)F)cc(-c3cccs3)nc12)N1CCCC1 | -20% | -1% | -8% | nt | ? | -26%
Cc1ccc(C2NC(=O)c3c(sc4c3CCN(C)C4)N2)s1 (stereo unspecified) | -2% | 2% | -10% | 8%[38.3 µM] | ? | -27%[46.1 µM]
CC[n+]1c(C)sc2c3ccsc3ccc21 | 1.4µM* | 0% | -14% | 14% | -6% | 4%
CC(C)c1nc2sc3c(=S)nc[nH]c3c2c2c1CCC2 | 10% | 3% | 0% | nt | 4% | -37%
NS(=O)(=O)c1ccc(NC(=S)N2CCC(Cc3ccccc3)CC2)cc1 | 22µM* | nt | -6% | nt | nt | nt
Cc1c(NC(=O)OCCNC(=O)Nc2ccccc2)sc(=S)n1C | -24% | -1% | -16% | 2%[38.3 µM] | -3% | -14%[46.1 µM]
COc1ccc(N/C(=C(/C(Cl)=C(Cl)Cl)[N+](=O)[O-])n2nnc3ccccc32)cc1OC | 20µM* | 4% | -27% | 3%[38.3 µM] | ? | -12%[46.1 µM]
O=C(Nc1ccccc1N1CCOCC1)c1cc(-c2ccco2)nc2ccccc12 | -16% | 0% | -16% | 20%[38.3 µM] | ? | ?
C=CCSC1=N/C(=C\C=C\c2ccco2)C(=O)S1 | 56µM* | 4% | ? | 5%[38.3 µM] | ? | -9%[46.1 µM]
NCCCC(N)CC(=O)NCC1NC(=O)C(CO)NC(=O)C(N)CNC(=O)C(C2CCN=C(N)N2)NC(=O)/C(=C/NC(N)=O)NC1=O (stereo unspecified) | 1% | nt | -2% | nt | nt | nt
O=C(O)[C@@H](O)[C@@H](O)[C@@H](O)[C@@H](O)c1nc2ccccc2s1 | nt | nt | nt | 0% | nt | nt
COc1ccc(C(CC(=O)O)c2ccc3c(c2)OCO3)cc1 (stereo unspecified) | 13% | nt | 1% | nt | nt | nt
